According to PubChem BioAssay:
Active and inactive are the calls of the source. Unless noted, the rule behind the calls is not given here.

Legend:
[1] = A549 cell viability effects, profiling panel, calcein-AM fluorescence, 48 h, basal (AID 1162); details: higher = more signal; note: test concentration not given here
[2] = adipocyte viability effects, profiling panel, cell-based, 3T3-L1 adipocytes, calcein-AM fluorescence, 48 h, basal (AID 1163); details: 3T3-L1 adipocytes viability, higher = more signal; note: test concentration not given here
[3] = HepG2 cell viability effects, profiling panel, calcein-AM fluorescence, 48 h, basal (AID 1164); details: higher = more signal; note: test concentration not given here
[4] = MM1S cell viability effects, profiling panel, calcein-AM fluorescence, 48 h, basal (AID 1165); details: higher = more signal;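 note: viability of MM1S multiple myeloma cells under basal unstimulated conditions; test concentration not given here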
[5] = basal RPMI8226 viability, no added stimulus, profiling panel, cell-based, calcein-AM fluorescence, 48 h, PK04 Diversity Set (AID 1166); details: RPMI8226 myeloma viability, higher = more signal;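 note: cells grown under basal conditions without added stimulus; test concentration not given here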
[6] = basal HepG2 mitochondrial membrane potential changes, profiling panel, cell-based, JC-1 fluorescence, 24 h, 100 nL compound (AID 1167); details: higher = more signal; note: test concentration not given here
[7] = basal 3T3-L1 adipocyte mitochondrial potential changes, profiling panel, cell-based, JC-1 fluorescence, 3T3-L1 adipocytes, 24 h, 100 nL compound (AID 1168); details: JC-1 mitochondrial fluorescence, higher = more signal, called active from +8 up or from −8 down; note: test concentration not given here
[8] = basal RPMI8226 mitochondrial membrane potential changes, profiling panel, cell-based, JC-1 fluorescence, 24 h, 100 nL compound (AID 1169); details: RPMI8226 myeloma, JC-1 mitochondrial potential fluorescence, higher = more signal; note: test concentration not given here
[9] = basal MM1S mitochondrial membrane potential changes, profiling panel, cell-based, JC-1 fluorescence, 24 h, 100 nL compound (AID 1170); details: higher = more signal; note: test concentration not given here
[10] = A549 lung cancer cell viability effects, profiling panel, resazurin fluorescence, 24 h, PK04 Diversity Set (AID 1171); details: higher = more signal, called active from +8 up or from −8 down; note: test concentration not given here
[11] = HepG2 liver cancer cell viability effects, profiling panel, resazurin fluorescence, 24 h, PK04 Diversity Set (AID 1172); details: higher = more signal; note: test concentration not given here
[12] = basal S. cerevisiae growth modulation, no modifier, primary screen, OD600, strain BY4716, 24 h, basal condition (AID 1173); details: OD600, 24 h, higher = more signal, called active from +8 up or from −8 down
[13] = MM1S myeloma cell viability, profiling panel, resazurin fluorescence, basal, 24 h, PK04 Diversity Set (AID 1174); details: higher = more signal, called active from +8 up or from −8 down;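 note: MM1S multiple myeloma cell line; test concentration not given here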
[14] = biological target: Dihydroorotate dehydrogenase (quinone), mitochondrial (Plasmodium falciparum (isolate 3D7)) (UniProt Q08210); test: PfDHODH enzyme inhibitors, primary screen, biochemical, C-terminal His tag, absorbance 600 nm (AID 1175); details: DCIP absorbance 600 nm, higher = more signal, called active from +8 up or from −8 down;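 note: recombinant parasite enzyme with a five histidine tag at its C terminus; test concentration not given here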
Chain of Dihydroorotate dehydrogenase (quinone), mitochondrial (Plasmodium falciparum (isolate 3D7)) (Q08210 whole entry, looked up): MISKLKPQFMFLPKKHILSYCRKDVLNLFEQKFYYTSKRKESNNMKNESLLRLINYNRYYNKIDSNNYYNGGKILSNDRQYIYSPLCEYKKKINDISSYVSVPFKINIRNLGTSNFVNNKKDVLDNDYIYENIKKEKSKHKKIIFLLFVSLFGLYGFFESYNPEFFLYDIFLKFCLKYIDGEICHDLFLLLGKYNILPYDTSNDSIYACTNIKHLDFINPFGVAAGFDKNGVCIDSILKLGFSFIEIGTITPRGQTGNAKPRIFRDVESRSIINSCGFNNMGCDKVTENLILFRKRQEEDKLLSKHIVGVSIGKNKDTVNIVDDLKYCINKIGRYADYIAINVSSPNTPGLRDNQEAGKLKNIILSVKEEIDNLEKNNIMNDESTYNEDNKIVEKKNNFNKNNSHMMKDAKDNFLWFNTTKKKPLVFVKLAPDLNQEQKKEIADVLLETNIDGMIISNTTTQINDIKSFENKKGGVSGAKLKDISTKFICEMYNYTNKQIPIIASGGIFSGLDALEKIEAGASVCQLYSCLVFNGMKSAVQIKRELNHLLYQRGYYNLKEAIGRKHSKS

[15] = P. aeruginosa biofilm formation inhibitors, primary screen, strain PAO1, LB-PBS medium, absorbance 600 nm (AID 1176); note: test concentration not given here; details: P. aeruginosa PAO1 growth/biofilm, A600, 12 h; higher = more signal
[16] = S. cerevisiae RM11-1a growth modifiers, primary screen, strain RM11-1a, OD600, basal, 24 h (AID 1177); details: OD600, 24 h, higher = more signal, called active from +8 up or from −8 down;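 note: cultures grown under basal conditions with no added stressor; test concentration not given here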
[17] = E. coli acrAB mutant growth effects, primary screen, E. coli filamentation inducers, strain DRC39, OD650, 24 h (AID 1178); details: higher = more signal, called active from +8 up or from −8 down;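 note: growth measured as culture turbidity by optical density at 650 nm; test concentration not given here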
[18] = E. coli acrAB mutant growth effects, primary screen, E. coli filamentation inducers, strain DRC39, OD650, 48 h (AID 1179);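 note: screen aims at cell division blockers that make cells filament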; details: E. coli DRC39 delta-acrAB growth, higher = more signal, called active from +8 up or from −8 down
[19] = RPMI8226 myeloma cell viability, profiling panel, resazurin fluorescence, basal, 24 h, PK04 Diversity Set (AID 1180); details: higher = more signal;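 note: RPMI8826 multiple myeloma cell line at 5000 cells per well; test concentration not given here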
[20] = biological target: E3 ubiquitin-protein ligase XIAP (Homo sapiens) (UniProt P98170); test: XIAP binders, primary screen, biophysical, small-molecule microarray, fluorescence 635 nm (AID 1181); details: small-molecule microarray binding, higher = more signal;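 note: score merges 667 nm emission and signal to noise over triplicate slides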
Chain of E3 ubiquitin-protein ligase XIAP (Homo sapiens) (P98170 whole entry, looked up): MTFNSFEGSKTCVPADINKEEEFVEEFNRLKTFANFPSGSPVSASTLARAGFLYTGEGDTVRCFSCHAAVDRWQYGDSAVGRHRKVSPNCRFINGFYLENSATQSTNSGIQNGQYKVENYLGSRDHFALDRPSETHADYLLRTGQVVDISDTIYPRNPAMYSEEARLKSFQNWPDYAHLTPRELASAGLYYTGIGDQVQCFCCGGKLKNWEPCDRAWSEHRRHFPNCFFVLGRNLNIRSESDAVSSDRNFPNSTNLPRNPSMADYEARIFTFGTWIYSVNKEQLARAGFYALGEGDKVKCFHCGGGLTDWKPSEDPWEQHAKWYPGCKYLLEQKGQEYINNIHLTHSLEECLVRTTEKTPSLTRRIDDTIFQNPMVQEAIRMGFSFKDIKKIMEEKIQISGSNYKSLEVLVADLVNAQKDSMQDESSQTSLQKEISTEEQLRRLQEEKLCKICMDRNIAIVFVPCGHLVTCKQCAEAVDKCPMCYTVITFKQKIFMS

Structure (SMILES)	z-score [1]	z-score [2]	z-score [3]	z-score [4]	z-score [5]	z-score [6]	z-score [7]	z-score [8]	z-score [9]	z-score [10]	z-score [11]	z-score [12]	z-score [13]	composite z-score [14]	z-score [15]	z-score [16]	z-score [17]	z-score [18]	z-score [19]	composite z-score [20]
CN(C)c1ccc(C(O)C2C=CC3C(=O)NC(=O)C3N2Nc2ccc(Cl)cc2Cl)cc1 (stereo not given)	-0.602	0.117	-0.675	0.463	-0.792	-1.26	-1.06 (inactive)	-0.752	0.261	-0.555 (inactive)	-0.492	0.454 (inactive)	-1.44 (inactive)	0.438 (inactive)	0.683 (inactive)	0.839 (inactive)	0.221 (inactive)	0.0462 (inactive)	-1.44	0.0914
O=C1c2ccccc2[C@@]2(Cc3ccccc3N(CC(F)(F)F)C2=O)[C@H](c2ccc(CO)cc2)N1C1CCCCC1	-0.449	0.747	-0.0145	0.129	-1.27	-0.0304	0.701 (inactive)	1.06	0.933	0.304 (inactive)	-0.0665	0.713 (inactive)	1.07 (inactive)	-24.3 (active)	0.379 (inactive)	-0.572 (inactive)	0.172 (inactive)	-0.411 (inactive)	0.748	-0.2
C[C@H]1C2[C@H](Cc3ccccc3)NC(=O)[C@]23C(=O)N[C@H](Cc2ccccc2)C(=O)N[C@@H](Cc2ccccc2)C(=O)NC/C=C\C/C=C/C3[C@@H]2O[C@]12C (stereo not given in full)	0.373	0.353	0.0599	-0.442	-1.35	1.24	0.4 (inactive)	-0.52	0.29	0.276 (inactive)	-0.204	-1.79 (inactive)	1.03 (inactive)	-0.427 (inactive)	-0.234 (inactive)	-0.617 (inactive)	1.73 (inactive)	0.9 (inactive)	0.724	0.306
CCOC(=O)C1=CC[C@@H](c2ccc(-c3ccc(OCc4ccccc4)cc3)c(OC)c2)N(S(=O)(=O)c2ccc(C)cc2)[C@H]1c1ccccc1	-0.603	-0.416	0.418	-1.23	-0.119	4.16	0.51 (inactive)	-0.161	-1.54	0.751 (inactive)	0.899	0.0553 (inactive)	0.25 (inactive)	0.917 (inactive)	0.325 (inactive)	-0.0764 (inactive)	0.263 (inactive)	1.3 (inactive)	0.894	-0.02
COCCOC(=O)N1C(=O)[C@@]2(c3cc(C#CC4=CCCCC4)ccc31)[C@H](C(=O)NC[C@H](O)c1ccccc1)[C@H]1C(=O)O[C@H](c3ccccc3)[C@H](c3ccccc3)N1[C@@H]2c1ccc(OCCO)cc1	-0.602	-0.39	-0.199	-1.89	-1.63	-1.92	0.449 (inactive)	-0.704	-1.65	-0.355 (inactive)	0.604	1.61 (inactive)	-1.68 (inactive)	-0.773 (inactive)	2.83 (inactive)	2.7 (inactive)	-0.276 (inactive)	0.0077 (inactive)	-1.44	-0.26
